Screening data as filed in PubChem.
HT1080-NT tox: kills 2HG-producing HT-1080-NT fibrosarcoma cells; HT-1080-NT fibrosarcoma viability, CellTiter-Glo ATP luminescence, 48 h; Potency, µM (series often up to 46.1 µM), without a hit: at the highest dose activity, negative = less viability, hits mostly cytotoxic; 1.6% of 360,000 active;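 further: NT is the 2HG producing partner of a matched IDH1 knockdown line; 0% = DMSO-treated cells and -100% = media-only wells without cells; nearly all actives have a fitted effect of over 55% in size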
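Read-out is CellTiter-Glo luminescence after 10 minutes at room temperature, following 48 hours' compound treatment of HT-1080-NT cells (750 cells/well, RPMI, 5% FBS, 37 degrees C).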
KB-V1 cytotox: KB-V1 MDR subline cytotoxicity; KB-V1 MDR cells viability, CellTiter-Glo, 72 h; Potency, µM (highest dose often 46.1 µM), actives largely listed as cytotoxic; 3.4% of 400,000 active; AID 1347076; further: nearly all actives have a fitted effect of over 60% in size
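Drug-selected KB-V1 cells, grown in DMEM lacking phenol red with 10% FBS, receive compound titrations; after three days at 37 degrees C, surviving cell ATP is quantified by CellTiter-Glo luminescence and responses normalized and curve-fitted.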
HT1080 IDH1KD tx: toxicity to HT-1080 IDH1 knockdown cells (counter line) | 2% of 360,000 active | AID 686971 | HT-1080 IDH1 knockdown viability, ATP luminescence, 48 h | Potency, µM (doses to about 46.1 µM), for inactives: at the highest dose activity, negative = toxicity, most hits filed as cytotoxic;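 further: 0% = DMSO wells and -100% = cell-free medium wells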
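CellTiter-Glo luminescence after 48 h compound exposure at 37 degrees C of IDH1-knockdown HT-1080 cells in 5% FBS RPMI. %Activity scaled between DMSO wells and cell-free media wells, with curves fitted and assigned curve classes.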
KB-3-1 cytotox: kills parental KB-3-1 adenocarcinoma cells | KB-3-1 viability, CellTiter-Glo ATP luminescence, 72 h | Potency, µM (highest dose often 46.1 µM), usual class: cytotoxic | 1.4% of 400,000 active; further: nearly all actives have a fitted effect of over 60% in size
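Screening of KB-3-1 cells (DMEM, 10% FBS, phenol-red free) ran from lowest to highest compound concentration; after 72 h at 37 °C viability was read luminescently and curves fitted.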
Active calls of the source: *; i = inactive; ? = inconclusive; / = no result given; ! = not confirmed by another sample; [ ] = dose if it differs, or a comment. Only some compounds are listed: those with a hit (about 5.7% of all), similar ones and a draw of the others. The call rests on the fitted dose curve; in most records, active means well fitted curve in the direction sought with a large enough effect; inconclusive means small, poorly fitted or top-dose-only effect, or another doubt; inactive means no such curve, though single readings can be large; an effect the other way counts as inactive or inconclusive. Unless noted, on the % scale 0 is the no-effect control and ±100 the full control effect; potency means the concentration at half of the fitted maximal effect.

SMILES	HT1080-NT tox	KB-V1 cytotox	HT1080 IDH1KD tx	KB-3-1 cytotox
Cc1ccc(S(=O)(=O)/N=C2/C=C(Sc3ncn[nH]3)C(=O)c3ccccc32)cc1	18µM*	?	3.7µM*	i
COc1ccc(CNS(=O)(=O)c2ccc(N3CCCCS3(=O)=O)cc2)cc1	/	?	/	16µM*
CCN1CCN(C(=S)Nc2cccc(Cl)c2)CC1	2%	i	-10%	i
Cc1[nH]n(-c2ccccc2)c(=O)c1C(=O)c1ccccc1	-22%	?	?	?
COc1ccc(Cl)cc1Nc1nc(C)nc2c1nnn2Cc1ccccc1	15%	i	18%	i
CCCc1nc(SC)ncc1C(=O)N1CCN(c2ccc(Cl)cc2)CC1	/	i	/	i
CC1(S(=O)(=O)O)CC(=O)c2ccccc2C1=O (stereo not drawn)	18µM*	i	21µM*	?
CNC(=S)NCc1ccc2[nH]c3c(c2c1)CCCC3	-19%	?	4%	i
COc1ccc(S(=O)(=O)N2CCC(C(=O)NC3CCCCC3)CC2)cc1OC	-5%	i	-3%	i
COc1ccc(CCNC(=O)C(=O)NCC2CCCN2S(=O)(=O)c2ccccc2)cc1 (stereo not drawn)	?	i	-5%	i
CCOC(=O)c1c(C)[nH]c(C)c1S(=O)(=O)N1CCC(C(=O)N2CCN(c3cc(C)ccc3C)CC2)CC1	/	i	/	16µM*
COc1ccc(CN2COc3ccc4c(-c5ccccc5)cc(=O)oc4c3C2)cc1OC	/	i	/	i
CC1CC(C)CN(C(=O)COC(=O)c2ccc3c(c2)OCO3)C1 (stereo not drawn)	2%	i	0%	i
Cc1cc(=O)n(Cc2cccc(Cl)c2)c2c1c(C)nn2-c1ccccc1	/	?	/	i
Brc1ccc2[nH]c3c(NCc4ccccn4)ncnc3c2c1	?	?	16µM*	i
COc1cccc(NC(=S)NNC(=O)c2c([N+](=O)[O-])c(C)nn2C)c1	?	i	7.9µM*	i
Cc1cc(C(=O)NNc2ccc(C)c(C)c2)no1	?	?	23µM*	?
COC(=O)c1ccc(CN2CCC(CO)(Cc3ccccc3Cl)CC2)cc1	?	i	?	i
COc1ccc(Cl)cc1NC(=O)c1nn(-c2ccc(C)cc2)c(=O)n(C)c1=O	/	i	/	i
CCOC(=O)N1CCN(c2ncnc3scc(-c4ccc(Cl)cc4)c23)CC1	?	?	-9%	i
CC1=C(C(=O)OCc2ccc3nsnc3c2)N2C(=O)[C@@H](NC(=O)OCc3ccc4nsnc4c3)[C@H]2SC1	/	i	/	i
COCCCN=C1NN=C(c2cc(C)n(-c3ccccc3)c2C)CS1	7%	i	13%	i
CSc1nc2c(cnn2-c2ccc(C)c(C)c2)c(=O)[nH]1	1%	?	9%	1.6µM*
FC(F)(F)c1cccc(NC(=S)N(CCCN2CCCC2)Cc2cccn2Cc2ccc(Cl)cc2)c1	?	?	23µM*	?
N#Cc1cc(Oc2cccc3cccnc23)c(-n2nnc3ccccc32)cc1C#N	5.6µM*	?	6.3µM*	?
SMILES	HT1080-NT tox	KB-V1 cytotox	HT1080 IDH1KD tx	KB-3-1 cytotox
Cc1ccc(-n2ncc3c(=O)n(CC(=O)NCc4ccco4)cnc32)cc1	-24%	?	-30%	?
Cc1sc2ccccc2[n+]1CCCCBr	/	i	/	i
O=C(CSc1nnc(-c2cccc(F)c2)o1)Nc1nncs1	2%	i	13%	i
CC1=NN(c2ccccc2)C(=O)/C1=C\C=C\c1ccccc1	4.1µM*	i	3.7µM*	i
COc1cc(Cl)c(NS(=O)(=O)c2ccc3[nH]c(=O)ccc3c2)c(OC)c1	/	?	/	i
Cn1cnc([N+](=O)[O-])c1S(=O)(=O)Oc1ccc(Cl)cc1	21µM*	?	16µM*	?
COC(=O)c1sccc1S(=O)(=O)N(CC(=O)Nc1ccccc1C)c1ccc(Cl)cc1	/	i	/	i
COc1cccc(CC(=O)Nc2ccc3c(c2)c(=O)n(C)n3-c2ccc(C(C)(C)C)cc2)c1	?	i	-26%	i
O=C(CSc1ncc(C(F)(F)F)cc1Cl)N1CCN(S(=O)(=O)c2ccc3ccccc3c2)CC1	-2%	5.8µM*	?	i
O=C(CSc1ccc(-c2cccs2)nn1)Nc1ccccc1	-12%	12µM*	-6%	i
Cn1cc(C(=O)N/N=C/c2ccc3c(c2)OCO3)c2ccccc21	21µM*	?	12µM*	8.2µM*
COc1ccc(NC(=O)C(NC(=O)Cc2cccs2)c2ccc(C)cc2)cc1 (stereo not drawn)	1%	i	7%	i
COc1cc2c(cc1OC)C(c1ccc(-c3ccc(Cl)c(Cl)c3)o1)=NCC2	?	?	23µM*	16µM*!
CCOC(=O)C1=C(COC(=O)CCNS(=O)(=O)c2ccc(C)c(C)c2)NC(=O)NC1C (stereo not drawn)	0%[9.24 µM]	i	1%	i
Cc1ccccc1C(=O)O/N=C/c1c(N2CCOCC2)n(C)c2ccccc12	2.8µM*	?	2.5µM*	?
COC(=O)C1=CN(C2CC2)C=C(C(=O)OC)C1c1ccc(C(=O)OC)cc1	0%	7.3µM*	7%	i
Cc1cc(N/N=C/c2ccc(F)cc2)nc(NCc2ccccc2)n1	18µM*	?	16µM*	?
CC(=O)c1c(C)oc2ccc(N(C(C)=O)S(=O)(=O)c3ccc(Cl)c([N+](=O)[O-])c3)cc12	?	?	6.5µM*	?
Cc1nc(-c2ccc(S(=O)(=O)NCc3ccc(N(C)C)cc3)cc2)co1	/	?	/	i
Cc1ccc(C(=O)NCC(c2ccc(F)cc2)N2CCOCC2)cc1S(=O)(=O)N1CCOCC1 (stereo not drawn)	-4%	21µM*	-3%	i
COc1ccc([C@H]2CC(=O)C=C(c3ccc(OC)cc3OC)C2)cc1	2.3µM*	1.5µM*	2.1µM*	0.82µM*
Cc1ccc(-c2csc3ncnc(-n4cnc5ccccc54)c23)cc1	16µM*	?	21µM*	?
COc1cccc(CN2C(=O)c3ccccc3Sc3ccc(C(=O)NCCc4ccc(C)cc4)cc32)c1	/	i	/	i
CCOC1CCCc2oc(-c3ccc(N(C)C)cc3)c(C(=O)OC)c21 (stereo not drawn)	?	8.2µM*	?	?
CCn1c2ccccc2c2cc(/C(C)=N/O)ccc21	5%	?	12%	?
CCCn1c(=N)n(CC(O)COc2ccc(C)cc2)c2ccccc21 (stereo not drawn)	16µM*	?	16µM*	i
CC1CCN(S(=O)(=O)c2ccc3c(c2)c(=O)c(C(=O)NCc2ccc(Cl)cc2)cn3C)CC1	/	i	/	i
CCc1c(C)c2cc3c(c(C)c2oc1=O)OCN(CCc1ccccc1F)C3	/	i	/	i
Cc1cccc(Cn2c(-c3ccccc3)nc3ccccc32)c1	/	i	/	?
